The values below come from PubChem BioAssay.

Values without a mark were called inactive. The source made the active and inactive calls.

The assay can be described thus: PSAC antagonists in infected red cells, primary screen, cell-based, P. falciparum Indochina, OD700, 1 h (AID 1154). The following applies: P. falciparum Indochina infected RBC osmotic lysis, higher = more signal, called active from +8 up or from −8 down.
`COc1ccc([Si](C)(C)[C@@H]2[C@@H](CCO)O[C@]3(C(=O)N(Cc4cccc(N5CCOC5=O)c4)c4ccccc43)[C@H]2C)cc1`: the z-score was 31.3 (active). Regarding `CCOC(=O)C1=CC[C@H]2C(=O)N(c3ccccc3)C(=O)[C@@H]12`, the z-score is 0.399.

For `CCOC(=O)C[C@H]1[C@H](OC(=O)c2ccc(C(=O)c3ccccc3)cc2)[C@@H](NC(=O)Cc2ccc(OC)cc2)c2cc(OCCCO)ccc2N1C(=O)c1ccc2ccccc2n1`, the z-score was 3.85. On to `COC(=O)[C@@]1(Cc2ccc(F)cc2)[C@H]2c3cc(C(=O)N(C)C)n(Cc4cc(C)n(C)n4)c3C[C@H]2CN1C(=O)c1ccccc1`, for which the z-score is 0.797. In the case of `CCCC[C@@H]1C[C@H]1[C@@H](NC(=O)c1cccnc1)c1ccc(Cl)cc1` it was 2.29; in that of `[N-]=[N+]=Nc1ccccc1C[C@@]1(C(=O)N2CCCCC2)N=C(c2ccc(OCCCO)cc2)O[C@@H]1c1ccccc1N=[N+]=[N-]`, 31.8 (active). The result for `C=CCC(OC(C)=O)[C@@H]1[C@@H](N(Cc2ccc(-c3cccc(C(F)(F)F)c3)o2)C(=O)c2cccc3ccccc23)c2cc(OCCCO)ccc2N1C(=O)Cc1ccc2ccccc2c1` (stereo partly specified) reads 0.877; that for `CCCCN1CC=CC23O[C@@H]4C=CCOC(=O)[C@@H]4[C@H]2C(=O)N(CCCCCCO)[C@@H]3C1=O` (stereo partly specified), 2.08.

Turning to `O=C1C2C=CC(C(O)C=Cc3ccc([N+](=O)[O-])cc3)N(n3cnnc3)C2C(=O)N1Cc1ccccc1` (stereo unspecified), the z-score was 4.59. `O=C1[C@H]2C=C(Br)[C@H](C[C@@H]2OCCCCCCO)[C@@]12CO2`: the z-score is 1.53. The result for `CCCCCCCCCCC(O)C1C=CC2C(=O)NC(=O)C2N1Nc1ccc(Cl)cc1Cl` (stereo unspecified) reads 4.61; that for `C=CC1c2cc(O)c(OC)cc2CCN1Cc1cccc(OC(F)(F)F)c1` (stereo unspecified), 5.32; that for `CC(C)[Si](C#C[Si](C(C)C)(C(C)C)C(C)C)(O[C@H](C)c1cn(Cc2ccccc2)nn1)C(C)C`, -0.0395. On to `O=C1O[C@H](c2ccccc2)[C@H](c2ccccc2)N2[C@H]1[C@@H](C(=O)NC[C@H](O)c1ccccc1)[C@]1(C(=O)Nc3ccc(C#CC4=CCCCC4)cc31)[C@H]2c1ccccc1OCCO`, for which the z-score was 1.84.

For `COc1ccc(-c2cc3c(c(Cc4ccccc4)n2)[Si](C(C)C)(C(C)C)OC3)cn1`, the z-score is 2.28. In the case of `C=CCC(OC(C)=O)[C@@H]1[C@@H](N(Cc2ccc(-c3cccc(C(F)(F)F)c3)o2)C(=O)Cc2ccc(OC)cc2)c2cc(OCCCO)ccc2N1C(=O)c1ccc2ccccc2c1` (stereo partly specified) it was 1.35; in that of `CCC(CC)C(O)C1C=CC2C(=O)N(c3ccccc3)C(=O)C2N1Nc1ccccc1` (stereo unspecified), 4.73.

As to `CN1C(=O)C2C=CC(C(O)c3c(F)cccc3Cl)N(NC(=O)OC(C)(C)C)C2C1=O` (stereo unspecified), the z-score was -0.332. The result for `C=C[C@H](C)[C@@H](OC(=O)Nc1ccc(SC)cc1)c1ccc(O)c2ccccc12` reads 27.7 (active); that for `COc1ccccc1CN1C(=O)c2ccccc2[C@@H](C(=O)NCc2ccccc2)[C@@H]1c1ccc(CO)cc1`, 1.8.

Regarding `O=C1OCC=C[C@H]2OC34C=CCN(Cn5nnc6ccccc65)C(=O)[C@H]3N(CCCCCO)C(=O)[C@@H]4[C@@H]12` (stereo partly specified), the z-score is 0.896. Consider `Cc1ccc(S[C@]2(C(=O)NCC(C)C)CC(=O)N(Cc3cc(C(F)(F)F)cc(C(F)(F)F)c3)[C@@H]2c2ccc(CO)cc2)cc1`, for which the z-score is 1.3.

For the compound `CS(=O)(=O)CCOC(=O)C1=CC(CCCO)=CC(C2CC2)N(Cc2cc3c(cc2Br)OCO3)C=C1C(=O)OCCS(C)(=O)=O` (stereo unspecified), the z-score was 3.83.

With `C=CCOC(=O)[C@H]1[C@@H]2C(=O)O[C@@H](c3ccccc3)[C@@H](c3ccccc3)N2[C@@H](c2ccc(OCCOC(=O)[C@H]3C[C@H]4C(=O)N[C@@H](CCCCN(C)C)C(=O)N4[C@H]3c3cccc(OCCO)c3)cc2)[C@]12C(=O)Nc1ccc(I)cc12`, the z-score is -1.87. In the case of `COc1ccc([Si](C)(C)[C@H]2[C@H](CC(=O)N3CCC[C@H]3CO)O[C@@]3(C(=O)N(Cc4cccc(N5CCOC5=O)c4)c4ccccc43)[C@@H]2C)cc1` it was 4.76. In the case of `O=C1OCCC=C[C@H]2OC34C=CCN(c5ccc(Cl)cc5)C(=O)[C@H]3N(CCCO)C(=O)[C@@H]4C12` (stereo partly specified) it was 0.991; in that of `COc1ccc(C(O)C2C=CC3C(=O)N(C)C(=O)C3N2N(c2ccccc2)c2ccccc2)c2ccccc12` (stereo unspecified), 1.24; in that of `COCC(=C=CC[C@H](O)c1cccc(OCCO)c1)CCO`, 2.69. Take `CC[C@@H]1C=C(C(=O)O)[C@H](c2ccc(C)cc2)N1S(=O)(=O)c1ccc(C)cc1`: the z-score is 1.08. For the compound `O=C1NC(=O)C2C1C=CC(C(O)C1CC=CCC1)N2Nc1ccccn1` (stereo unspecified), the z-score is -0.158. The result for `COc1ccc(C(=O)Nc2cccc(CN3C(=O)[C@]4(O[C@H](CCn5cc(CCO)nn5)[C@@H]([Si](C)(C)c5ccc(OC)cc5)[C@@H]4C)c4ccccc43)c2)cc1` reads 6.78; that for `CS(=O)(=O)CCOC(=O)C1=CC(CCCO)=CC(c2ccc(CN3CCCC3)cc2)N(Cc2cccc(OC(F)(F)F)c2)C=C1C(=O)OCCS(C)(=O)=O` (stereo unspecified), 1.55; that for `COC(=O)c1c2oc(c1C(=O)OC)C(=O)N[C@@H](C(C)C)Cn1cc(nn1)C1(CCCCC1)NC(=O)N[C@H](CO)CC2`, 1.1. The result for `O=C1O[C@@H](c2ccccc2)[C@@H](c2ccccc2)N2[C@@H](c3ccc(OCCO)cc3)[C@]3(C(=O)Nc4ccc(C#CCCO)cc43)[C@@H](C(=O)NC[C@H](O)c3ccccc3)[C@H]12` reads 3.19; that for `CC(c1ccccc1)C(O)C1C=CC2C(=O)N(c3ccccc3)C(=O)C2N1Nc1ccccc1` (stereo unspecified), 4.6; that for `CC1CC/C=C\[C@H]2OC34C=CCN(Cc5ccccc5)C(=O)[C@H]3N(C(C)CO)C(=O)[C@@H]4C2C(=O)O1` (stereo partly specified), 0.16.
